# A selection: hits, their analogues and other compounds. The true share with any hit is near 2.5%.
# Cruzain inh noDet = blocks cruzain activity in detergent-free assay; P25779; purified cruzain, Z-FR-AMC fluorescence, no detergent; Potency, µM, inactives show max response, negative = inhibition, actives largely listed as inhibitors; 200,000 tested, 2.3% active; AID 1476;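 note: plate controls were enzyme without inhibitor for no effect and buffer without enzyme for full effect; nearly all actives have a fitted effect of over 40% in size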
# Target sequence (P25779 123-467 limits assumed): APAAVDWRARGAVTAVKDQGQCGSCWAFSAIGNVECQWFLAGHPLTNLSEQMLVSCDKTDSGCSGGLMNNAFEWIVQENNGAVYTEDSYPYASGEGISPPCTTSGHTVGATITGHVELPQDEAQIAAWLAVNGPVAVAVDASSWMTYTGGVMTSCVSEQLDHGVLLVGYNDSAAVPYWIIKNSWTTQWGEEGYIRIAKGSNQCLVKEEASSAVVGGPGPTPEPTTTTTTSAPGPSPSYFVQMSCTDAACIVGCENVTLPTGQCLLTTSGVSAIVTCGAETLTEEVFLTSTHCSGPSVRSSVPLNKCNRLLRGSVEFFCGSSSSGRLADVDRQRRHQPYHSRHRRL
#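 Detergent-free condition (0.00005% Triton X-100) in acetate buffer pH 5.5 with DTT. 1.5 nM enzyme and compound were pre-mixed 15 min, then 2 uM Z-FR-AMC substrate added; reaction progress from fluorescence change between first and third reads (60 s).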
# Cruzain Triton = inhibitors of Trypanosoma cruzi cruzain with detergent | P25779 | purified cruzain, Z-FR-AMC fluorescence, 0.01% Triton | Potency, µM, for the others: max response, negative = inhibition, hits mostly inhibitors | 200,000 tested, 0.43% active;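 note: plate controls were neutral wells for no effect and buffer without enzyme for full effect; nearly all actives have a fitted effect of over 40% in size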
#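 Sodium acetate buffer (100 mM, pH 5.5) containing 5 mM DTT and 0.01% Triton X-100 hosted 1.5 nM cruzain and test compound for 15 min at room temperature. Cleavage of 2 uM Z-FR-AMC was then tracked by fluorescence.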
# Numbers without * were called inactive; ? = inconclusive. Calls come from the whole dose curve; as a rule, active = well fitted curve in the direction sought with a large enough effect; inconclusive = small, poorly fitted or top-dose-only effect, or another doubt; inactive = no such curve, though single readings can be large; an effect the other way counts as inactive or inconclusive. Potency is the fitted concentration of half-maximal effect.
SMILES,Cruzain inh noDet,Cruzain Triton
Cc1ccccc1C(=O)n1nc(-c2ccco2)nc1NCc1cccs1,-13%,-5%
CCOC(=O)c1nn(-c2cccc(Cl)c2)c2nc(Nc3ccccc3)cc(=O)n12,?,-6%
Cc1ccc(Cl)cc1N1CCN(C(=O)CCS(=O)(=O)c2ccc3c(c2)oc(=O)n3C)CC1,?,-3%
CCOC(=O)c1cc(-c2ccccc2)n(-c2cccc(C(=O)Nc3cccc(C(C)=O)c3)c2)c1C,?,-1%
COc1cc(NS(=O)(=O)c2ccc(-c3cc(C)no3)cc2)cc(OC)c1,-4%,-8%
CS(=O)(=O)c1cccc(-c2nnc(NC(=O)c3ccc4c(c3)OCCO4)o2)c1,8%,7%
O=C(O)[C@@H]1[C@@H](C(=O)NCc2cccnc2)[C@@H]2C=C[C@@H]1O2,10%,0%
CCCCN(CC)CCNC(=O)C1CCN(c2nnc(C)c3c(C)n(-c4ccc(C)cc4)nc23)CC1,-2%,-4%
CCOC(=O)c1c(NC(=O)c2ccccc2OCC)sc2c1CCC(CC)C2 (stereo unspecified),2%,-1%
CCCCCCC(=O)Nc1c(O)c2ccccc2[nH]c1=O,?,-1%
CCOC(=O)c1cc2c(=O)n3ccccc3nc2n(Cc2ccco2)c1=NC(=O)c1cccc(F)c1,-6%,-16%
O=C(CCC1N=C2c3ccccc3N=C(SCc3ccc(F)cc3)N2C1=O)NCc1ccc(F)cc1 (stereo unspecified),12%,-3%
Cc1ccc(-n2nc3c(c2NC(=O)C(C)(C)C)CSC3)c(C)c1,6%,0%
CN(C)c1nc(N)nc(Nc2ccccc2C#N)n1,7%,-1%
COC(=O)CC1c2ccccc2C(Cc2ccc3c(c2)OCO3)=C(C)N1C(=O)OC (stereo unspecified),15%,-4%
O=C(Nc1ccccc1C(F)(F)F)c1noc2c1CCCCC2,-7%,-5%
Cc1cccc(CSc2nc3c(c(-c4cccs4)c2C#N)CN(C)CC3)c1,-23%,-6%
COc1ccccc1-c1cc(C(=O)Nc2ccc(F)cc2F)no1,13µM*,1%
N=C(N)SCCc1ccncc1,3%,-1%
CSCC[C@H](NC(=O)c1cc([N+](=O)[O-])ccc1Cl)c1nc2ccccc2[nH]1,-7%,22µM*
O=P(O)(O)CCP(=O)(O)O,2%,2%
C=CCN(CC=C)S(=O)(=O)c1ccc(NC(=S)NC(=O)c2ccco2)cc1,4%,-3%
COc1cc(C(CC(=O)NCc2ccccc2Cl)N2Cc3ccccc3C2=O)cc(OC)c1OC (stereo unspecified),16µM*,?
CCOC(=O)c1cc(-c2ccccc2)n(-c2cccc(C(=O)Nc3cccc(F)c3)c2)c1C,10µM*,-1%
Cc1ccc(-n2c(C)cc(-c3csc(N)n3)c2C)cc1,25µM*,-1%
SMILES,Cruzain inh noDet,Cruzain Triton
CC[n+]1c(/C=C/N(C)c2ccccc2)sc2ccc(Cl)cc21,-16%,-10%
O=C(CSc1nnc(-c2cccs2)n1-c1cccc(Cl)c1)c1cccc2c1OCCO2,25µM*,2%
O=C(c1cc(F)cc(F)c1)N1CCC(c2nc(-c3ccc(S(=O)(=O)N4CCCC4)cc3)no2)CC1,2%,2%
CC1CCC(C(=O)NC(C(=O)OCC(=O)c2ccccc2)C(C)C)CC1 (stereo unspecified),?,16µM*
O=C(CCn1cnc2ccccc2c1=O)Nc1nc(-c2ccc(Br)cc2)cs1,25µM*,6%
COc1ccc(-c2oc3ncn4nc(COc5ccccc5)nc4c3c2-c2ccc(OC)cc2)cc1,4µM*,-10%
CCOC(=O)c1nn(-c2cccc(OC)c2)c2nc(Nc3ccccc3)cc(=O)n12,?,-6%
CN1CCN(c2ncc3nc(-c4cccc(C#N)c4)c(=O)n(Cc4ccc(F)cc4)c3n2)CC1,?,-20%
CCc1ccc(CNCc2c(C(=O)O)n(Cc3ccc(C)cc3)c3cc(C)ccc23)cc1,-22%,-13%
COc1ccc2nc(N/C(N)=N/C(=S)Nc3ccc(C)c(C)c3)nc(C)c2c1,13µM*,-12%
O=C(Nc1sc2c(c1-c1nc3ccccc3[nH]1)CCCC2)C1CCCC1,13µM*,-5%
CCc1ccc(NC(=O)Nc2cn(C)c(=O)c3ccccc23)cc1,?,-26%
CCOC(=O)c1cc(-c2ccccc2)n(-c2cccc(C(=O)Nc3ccc(OC)cc3)c2)c1C,25µM*,-1%
COCC(=O)N1c2nc(-c3ccco3)nn2C2(CCCCC2)[C@@H]2CCCC[C@@H]21,12%,-2%
CSc1ccc(Cn2nnc(C(=O)Nc3ccc(C)c(C)c3)c2N)cc1,25µM*,5%
CCOC(=O)c1ccc(NC(=O)C2CCCN(c3ncnc4onc(-c5ccc(F)cc5)c34)C2)cc1 (stereo unspecified),2%,-4%
Cc1ccc(C)c(NC(=O)C(Sc2nc3ccccc3c(=O)n2CC(C)C)c2ccccc2)c1 (stereo unspecified),20µM*,-1%
N#CC(C(=O)NC1CCCCC1)c1nc2ccccc2nc1N1CCOCC1 (stereo unspecified),1%,2%
COc1cccc(N(C(=O)c2ccco2)c2nc(-c3sc(NC(=O)c4ccco4)nc3C)cs2)c1,?,-3%
CCOc1ccccc1C(=O)NCC(=O)OCC(=O)NCCc1ccc(S(N)(=O)=O)cc1,16µM*,25µM*
COc1cc2c(cc1NC(=O)COc1ccc(Br)cc1)oc1ccccc12,8%,-2%
CCOCCCNC(=O)c1cnc2sc(N3CCCCCC3)nn2c1=O,-5%,-12%
O=C(N/N=C/C=C\c1ccccc1[N+](=O)[O-])c1cccs1,-10%,-9%
O=C(Nc1ccc2nn(-c3ccc(F)cc3)nc2c1)c1cccc2c(Cl)cccc12,-4%,2%
Cc1ccc(N2C(=O)CC(Sc3nc(-c4ccccc4)c4cc(Cl)ccc4n3)C2=O)c(C)c1 (stereo unspecified),16µM*,-8%
SMILES,Cruzain inh noDet,Cruzain Triton
Nc1nnc(SCC(=O)c2ccccc2)s1,-10%,2%
CCOC(=O)N1CCN(C2CC(=O)N(c3ccc(C)cc3)C2=O)CC1 (stereo unspecified),4%,7%
CCOC(=O)c1c(NC(=O)CC2SC(N)=NC2=O)sc2c1CCC(C)C2 (stereo unspecified),?,-12%
N[C@H](Cc1c[nH]c2ccccc12)P(=O)(O)O,-5%,4%
COc1ccc(C(=O)c2cnc3ccc(C)cc3c2S(=O)(=O)c2ccccc2)cc1,?,-4%
O=C(Nc1ccccc1)Nc1nnc(SCc2ccc(Cl)cc2)s1,?,-1%
O=C(O)c1cccc(N=Nc2c(S(=O)(=O)O)ccc3c2C(=O)c2ccccc2C3=O)c1O,5%,-14%
COc1cc(NC(=O)CCCc2nnc3n(CC(C)C)c(=O)c4sccc4n23)cc(OC)c1,-14%,-1%
COc1ccc(C2c3c(ccc4ccccc34)Oc3ncn4nc(Cc5ccccc5)nc4c32)cc1OC (stereo unspecified),?,-2%
COc1ccc(OC(=O)c2nc(SCc3ccc(C)cc3)ncc2Cl)cc1,20µM*,-1%
C=CCNC(=O)c1ccc2nc(-c3ccccc3)c(-c3ccccc3)nc2c1,8%,-1%
O=C(O)Cc1cccnc1,2%,5%
Cc1nn(C(C)(C)C)c(OC(=O)c2ccc3c(c2)OCO3)c1S(=O)(=O)c1ccccc1,7%,-6%
COc1ccc(OC)c(Nc2sc(C(=O)c3ccccc3)c(N)c2S(=O)(=O)c2ccccc2)c1,7.9µM*,-2%
O=[N+]([O-])c1ccc(N/N=C/c2cn(Cc3ccc(F)cc3)c3ccccc23)nc1,7.9µM*,-9%
C[C@@]12C[C@H](O)C3[C@H](CCC4=CC(=O)CC[C@]43C)[C@H]1CC[C@@H]2c1csc(-c2ccccc2)n1 (stereo partly specified),-7%,2%
